Measurements taken from the supplement of paper PMC6555819.

Columns and labels:
Experiment in all cases: PBM binding z-score (relative to random genomic background probes); higher = stronger binding; sequences stand for … in GC…GCGATTGACAGCGTAGAATGAAGG
[1] = test system: RARb homodimer (NR concentration 270 nM)
In short: (§1)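 Scanned fluorescence from custom Agilent 4×180K protein-binding microarrays was regression-normalized. Binding z-scores use random background probes as reference. Ligand-free nuclear receptor dimers were incubated on the arrays for 1 h and detected with antibodies against each partner (one per run).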

[2] = test system: RARg:RXRa (NR concentration 270 nM, RXRa partner concentration 90 nM)
In short: as §1

[3] = test system: RARg homodimer (NR concentration 270 nM)
In short: as §1

[4] = test system: RXRa DBDmut IVT, anti-RXR (DBD mutation: RXRa K156A/R161A, NR concentration 90 nM)
In short: as §1

[5] = test system: RXRa homodimer (NR concentration 180 nM)
In short: as §1

[6] = test system: THRa:RXRa (NR concentration 90 nM, RXRa partner concentration 90 nM)
In short: as §1

[7] = test system: THRa homodimer (NR concentration 90 nM)
In short: as §1

[8] = test system: VDR homodimer (NR concentration 270 nM)
In short: as §1

Sequence: AGAACGAGGGCAAAGAGTTGATAGCACGGGTGGC
- PBM binding z-score [1]: 1.12
- PBM binding z-score [2]: 1.3
- PBM binding z-score [3]: 1.69
- PBM binding z-score [4]: 2.57
- PBM binding z-score [5]: 1.14
- PBM binding z-score [6]: 0.917
- PBM binding z-score [7]: -0.224
- PBM binding z-score [8]: 3.05

Sequence: TCAGACAGGTGAAGGTAACTCAAGTACGCAGTCG
- PBM binding z-score [1]: 0.996
- PBM binding z-score [2]: 0.573
- PBM binding z-score [3]: 0.747
- PBM binding z-score [4]: 1.54
- PBM binding z-score [5]: 1.13
- PBM binding z-score [6]: 1.68
- PBM binding z-score [7]: 0.516
- PBM binding z-score [8]: 0.389

Sequence: TCTATTAGTTGAAGGGCAACCGTCGAGTCCGTTT
- PBM binding z-score [1]: 1.41
- PBM binding z-score [2]: 0.513
- PBM binding z-score [3]: 0.573
- PBM binding z-score [4]: 1.63
- PBM binding z-score [5]: 0.558
- PBM binding z-score [6]: 0.234
- PBM binding z-score [7]: 0.122
- PBM binding z-score [8]: 1.61

Sequence: AGAATGAGGTTATTAACATCAGGGAATTGCGGTC
- PBM binding z-score [1]: 0.673
- PBM binding z-score [2]: 1.11
- PBM binding z-score [3]: 0.779
- PBM binding z-score [4]: 1.83
- PBM binding z-score [5]: 1.67
- PBM binding z-score [6]: 2.13
- PBM binding z-score [7]: 0.447
- PBM binding z-score [8]: 1.12

Sequence: CCGACTGGAGCAAAGGTTACCATACTCAGTACGA
- PBM binding z-score [1]: 2.17
- PBM binding z-score [2]: 1.89
- PBM binding z-score [3]: 1.29
- PBM binding z-score [4]: 0.545
- PBM binding z-score [5]: 2.57
- PBM binding z-score [6]: 1.39
- PBM binding z-score [7]: 0.122
- PBM binding z-score [8]: 0.17

Sequence: ACTATTAGTTGACCTAGGGCAACCGATACGACGC
- PBM binding z-score [1]: 3.05
- PBM binding z-score [2]: 2.88
- PBM binding z-score [3]: 2.36
- PBM binding z-score [4]: 0.89
- PBM binding z-score [5]: 2.55
- PBM binding z-score [6]: 2.96
- PBM binding z-score [7]: 1.6
- PBM binding z-score [8]: 0.946

Sequence: CCGACTGGGGCAGAAATGTTACCATACCATCCGG
- PBM binding z-score [1]: -0.118
- PBM binding z-score [2]: 0.0842
- PBM binding z-score [3]: 0.109
- PBM binding z-score [4]: -0.424
- PBM binding z-score [5]: 0.066
- PBM binding z-score [6]: -0.666
- PBM binding z-score [7]: -0.0908
- PBM binding z-score [8]: -0.0383
